TDP1 block: qHTS Assay for Inhibitors of Tyrosyl-DNA Phosphodiesterase (TDP1); recombinant TDP1, AlphaScreen DNA substrate cleavage; 0.28% of 350,000 active; Tyrosyl-DNA phosphodiesterase 1 (Homo sapiens), Q9NUW8; AID 485290, 2010; Potency, µM (top dose mostly 130 µM), actives largely listed as inhibitors; also: nearly all actives have a fitted effect of over 40% in size
Target sequence (Q9NUW8 whole entry, looked up): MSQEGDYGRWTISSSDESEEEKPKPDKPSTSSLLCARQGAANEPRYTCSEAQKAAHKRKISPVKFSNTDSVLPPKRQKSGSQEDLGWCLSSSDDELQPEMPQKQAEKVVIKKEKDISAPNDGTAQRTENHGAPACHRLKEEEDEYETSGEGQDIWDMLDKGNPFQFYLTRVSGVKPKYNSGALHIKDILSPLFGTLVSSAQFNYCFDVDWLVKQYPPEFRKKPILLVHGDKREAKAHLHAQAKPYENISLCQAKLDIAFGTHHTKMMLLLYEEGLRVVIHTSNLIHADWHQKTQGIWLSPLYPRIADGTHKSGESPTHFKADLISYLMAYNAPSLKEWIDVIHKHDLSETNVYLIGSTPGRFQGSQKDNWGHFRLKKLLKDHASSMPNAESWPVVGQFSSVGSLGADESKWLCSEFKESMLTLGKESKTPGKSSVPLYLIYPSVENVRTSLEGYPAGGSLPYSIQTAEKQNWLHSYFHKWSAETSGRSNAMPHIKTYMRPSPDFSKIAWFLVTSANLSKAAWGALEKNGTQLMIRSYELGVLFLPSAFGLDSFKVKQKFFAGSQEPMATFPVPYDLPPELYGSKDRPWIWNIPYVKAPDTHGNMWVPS
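Enzyme-compound mixtures sat 15 min at room temperature, followed by a 5 min reaction with 15 nM final substrate and 10 min with AlphaScreen beads. Recombinant human Tdp1 was used at 1 nM final.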
DT40 TDP1 CPT: qHTS for Inhibitors of human tyrosyl-DNA phosphodiesterase 1 (TDP1): qHTS in cells in presence of CPT; chicken DT40 Tdp1-/-;hTDP1 cells + 20 nM CPT, ATP luminescence, 48 h; Potency, µM (highest dose often 46.2 µM), hits mostly inhibitors; 12% of 420,000 active; also: nearly all actives have a fitted effect of over 55% in size
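Chicken DT40 Tdp1-/- cells stably complemented with human TDP1 were seeded at 400 cells/well in medium containing 20 nM camptothecin, exposed to pin-transferred compounds, and grown at 37 °C for at least 48 hr. Viability was read as ATP luminescence.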
IL1B secr inh: qHTS for Inhibitors of Inflammasome Signaling: IL-1-beta AlphaLISA Primary Screen; 4.7% of 360,000 active; THP-1 LPS/ATP IL-1B secretion, AlphaLISA, 16 h; hits give low values; activity change, % at 57.5 µM; AID 743279, 2014; in the data active = activity change below about -50%; inconclusive = mostly about -30% to -49%
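Secreted IL-1B measured by AlphaLISA bead assay after 16 h compound exposure of THP-1 cells; compounds (final up to 57.5 uM) added 1 h before LPS (250 ng/mL) and ATP (1.25 mM) stimulation; lower signal means less secretion.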
Six1-Eya2 blk: qHTS Assay for Inhibitors of the Six1/Eya2 Interaction | Homeobox protein SIX1 (Homo sapiens) + Protein phosphatase EYA2 (Homo sapiens), … | AlphaScreen GST-Six1/His-Eya2 binding, biochemical; hits give low values | activity change, % (concentration not given with the values) | 0.56% of 360,000 active; in the data active = activity change below about -65%; inconclusive = mostly about -30% to -63%
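Six1/Eya2 binding was read as AlphaScreen signal after compounds were pinned into GST-Six1 plus His-tagged Eya2 (5X stock 250/500 nM) in pH 8.0 Tris/NaCl/TCEP buffer, beads added, then incubated 1 h, 37 C, dark.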
CtBP-E1A blk: qHTS Assay for Inhibitors of the CtBP/E1A Interaction | CtBP / adenovirus E1A interaction (AlphaScreen) | AlphaScreen GST-E1A/His-CtBP binding, 1536-well; hits give low values | activity change, % (test concentration not listed) | 0.49% of 340,000 active | AID 651724, 2012; in the data active = activity change below about -65%; inconclusive = mostly about -30% to -63%
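In 5 uL wells, 23 nL compound meets equimolar GST-E1A and His-CtBP (5X stock 125 nM each) for 2 h, 37 °C. Beads (5X, 50 ug/mL) then 1 h, 37 °C, dark.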
DT40 TDP1 no CPT: qHTS for Inhibitors of human tyrosyl-DNA phosphodiesterase 1 (TDP1): qHTS in cells in absence of CPT; DT40 Tdp1-/- hTDP1 cells, no CPT, ATP luminescence, 48 h; Potency, µM (top dose mostly 46.2 µM), usual class: inhibitors; 15% of 420,000 active; AID 686978, 2013; also: nearly all actives have a fitted effect of over 55% in size
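Chicken DT40 Tdp1-/- cells stably complemented with human TDP1 were seeded at 400 cells/well with DMSO in place of 20 nM camptothecin. After compound pinning, cells grew at least 48 hr at 37 °C; viability read by CellTiter-Glo luminescence.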
A number is an active result; – = inactive; ? = inconclusive; · = no result given; ! = not active in a repeat; [ ] = dose if it differs, or a comment. Most compounds without a hit are left out; they make up all but 18% or so of the library. Unless noted, calls follow the shape of the dose curve; as a rule, active = well fitted curve in the direction sought with a large enough effect; inconclusive = small, poorly fitted or top-dose-only effect, or another doubt; inactive = no such curve, though single readings can be large; an effect the other way counts as inactive or inconclusive.

SMILES	TDP1 block	DT40 TDP1 CPT	IL1B secr inh	Six1-Eya2 blk	CtBP-E1A blk	DT40 TDP1 no CPT
COc1ccc(N(C)S(=O)(=O)c2cccc(C(=O)NCC3CCCO3)c2)cc1 (centres undefined)	–	?	–	–	–	–
COc1ccc(-c2cc(=O)oc3cc(OCC(=O)Nc4ccc(CCO)cc4)ccc23)cc1	–	3.7µM	–	–	–	0.52µM
O=C(Nc1ccccc1C(=O)N1CCOCC1)c1cccc(S(=O)(=O)N2CCCC2)c1	–	–	–	–	–	–
Cc1ccccc1OCCn1c(=N)n(C(C)C)c2ccccc21	·	8.2µM	·	·	·	6.51µM
Fc1cccc(Cl)c1CSc1nnc(COc2cccc3cccnc23)o1	–	–	-50.5	–	–	–
O=C1CC2(CCN(C(=O)c3ccccc3Cl)CC2)Oc2ccccc21	–	?	–	–	–	?
Cc1cccn2c(=O)c3cc(C(=O)NC(C)c4ccccc4)c(=N)n(CCOCCO)c3nc12 (centres undefined)	·	23µM	·	·	·	26µM
C/C=C\C(=O)Nc1cccc(C2=NOC3(C2)C[C@@H](C(N)=O)N(C(=O)CC(c2ccccc2)c2ccccc2)C3)c1 (some centres undefined)	–	?	–	–	–	16.4µM
O=C1CN(C(=O)/C=C/c2ccco2)c2ccccc2N1	45µM	–	–	–	–	?
Cc1ccc(C)n1C(CC(=O)O)c1ccc(C#N)cc1 (centres undefined)	–	–	–	–	–	–
CCOCCCn1c(=S)[nH]c2cc(C(=O)NCCc3ccc(OC)c(OC)c3)ccc2c1=O	–	–	–	–	–	–
O=C(NCc1nc(-c2ccc(Cl)cc2)no1)c1ccco1	–	–	–	–	–	–
O=C(c1ccccc1)N1CCN(C(=O)c2ccccc2)C1c1ccccc1	–	–	–	–	–	–
COc1ccc(-c2cc(C(=O)Nc3cc(C)nn3-c3ccccc3)no2)cc1	–	–	–	–	–	–
CC(=O)c1cccc(NS(=O)(=O)c2ccc3c(c2)N(C(C)=O)CCO3)c1	–	?	–	–	·	21µM
CCOC(=O)C1(C)CCCN1C(=O)c1cccc2ccccc12 (centres undefined)	·	12µM	–	–	–	18µM
COc1ccc(OC)c(/C=N\NC(=O)c2ccc(-c3ccccc3)cc2)c1	–	?	–	–	–	–
Cc1ccc(NC2=C(CC(=O)O)C(c3ccccc3)N(c3ccc(C)cc3)C2=O)cc1 (centres undefined)	–	16.4µM	–	–	–	?
COC(=O)C1=C(C)N(c2cccc(Cl)c2)C(=O)C1	–	?	–	–	–	?
CN(C(=O)NCc1noc2ccccc12)c1cccc(Cl)c1	–	–	·	·	·	–
CC1(C(=O)Nc2cnc3ccccc3c2)CCN1C(=O)c1ccccc1CCc1ccccc1 (centres undefined)	·	?	–	–	–	?
O=C(NCc1cccnc1)C1CCC(CNS(=O)(=O)c2ccc(Cl)cc2)CC1 (centres undefined)	–	?	–	–	–	?
Cc1cc(Oc2ccc(-c3ccccc3)cc2)n2ncnc2n1	–	18µM	?	–	–	–
Cc1sc2ncnc(N3CCN(S(=O)(=O)c4ccc(F)cc4)CC3)c2c1C	·	?	-57	–	–	12µM
O=S(=O)(N=C1C=CC(=NS(=O)(=O)c2ccccc2)c2ccccc21)c1ccccc1	·	7.3µM	–	–	–	6.5µM
SMILES	TDP1 block	DT40 TDP1 CPT	IL1B secr inh	Six1-Eya2 blk	CtBP-E1A blk	DT40 TDP1 no CPT
Cc1oc(=O)c(NC(=O)c2ccccc2)cc1C(=O)c1ccccc1	–	?	–	–	–	?
CC(C)=CCC/C(C)=C/C=N/NC(=O)c1ccccc1[N+](=O)[O-]	–	–	?	–	–	?
CCOC(=O)c1c(C)oc2nc(C)nc(NCCc3ccc(OCC)c(OCC)c3)c12	–	?	·	·	·	13µM
Cn1nc(-c2ccc(N3CCCCC3)c(NC(=O)c3ccco3)c2)c2ccccc2c1=O	–	21µM	–	–	–	16µM
O=C(Cn1cc(S(=O)(=O)c2ccccc2)c(=O)c2cc3c(cc21)OCO3)Nc1ccccc1	–	–	·	·	·	–
COCc1ccc(C(=O)N2CCOc3c(cc(-c4cc(C)c5cccc(OC)c5n4)cc3OC)C2)o1	·	–[9.04 µM]	·	·	·	–
O=C(Cc1ccc([N+](=O)[O-])cc1)NCc1ccc2c(c1)OCO2	–	–	–	–	–	–
O=C(/C=C/c1ccc(O)cc1)c1cccs1	–	24µM	·	·	·	24µM
COC(=O)c1c(C)[nH]c(C)c1-c1ccccc1	–	–	–	–	–	–
COc1ccc(CN(CCN(C)C)c2ccccn2)cc1	–	–	–	–	–	?
CCc1ccc(NC(=O)CSc2nnc(-c3ccccc3)n2C)cc1	·	15.8µM	·	·	·	–
COc1ccc(CCN(C)C(=O)c2cc(-c3ccccc3)nc3ccc(C)cc23)cc1OC	–	?	–	–	–	?
CC(=O)c1cn(CC(=O)Nc2c(C)cccc2C)c2ccccc12	–	10.3µM	–	–	–	8.2µM
Cc1nn2c(=O)cc(COC(=O)c3ccccc3NC(=O)C(C)C)nc2s1	–	?	·	·	·	11.6µM
CN(C)c1ccc(-c2ccc3ncnc(N(C)C)c3c2)cc1	·	0.461µM	·	·	·	0.366µM
O=C(NC1CCCCC1)C1c2ccccc2OCC(=O)N1Cc1ccccn1 (centres undefined)	·	–	–	–	–	–
Cc1ccc(S(=O)(=O)N[C@H](C(=O)OCn2nnc3ccccc3c2=O)C(C)C)cc1	–	?	–	–	–	?
